Here are results for 10 molecules from the supplement of paper PMC4022240.

± gives the standard deviation.

Holding throughout (experiment): peptide microarray binding signal (635 nm), min-max normalized on array (fraction of array maximum); higher = stronger binding
Holding throughout (conditions): peptide region: H3 5-17

Experiment [1] concerns the target T1, HaloTag-ATRX ADD domain (163-292).
T1 chain: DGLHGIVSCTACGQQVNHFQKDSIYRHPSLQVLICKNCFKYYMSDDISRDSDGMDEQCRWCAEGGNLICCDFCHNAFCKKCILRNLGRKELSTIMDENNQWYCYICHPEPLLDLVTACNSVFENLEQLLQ
An outline of the steps:
(§1)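 Two probe formats were used for 1 h at 4°C: biotin-labelled HaloTag reader fusions (10 nM to 1 μM) with streptavidin-Alexa Fluor 647, and rabbit histone antibodies (1:10,000 to 1:2,000) with anti-rabbit Alexa 647. Both were applied to nitrocellulose arrays of histone 13-mer peptide–cellulose conjugates printed in triplicate with a Cy3 tracer and blocked overnight at 4°C. Signal was read at 635 nm and misprints at 532 nm on an Axon GenePix 4000B. Binding signal is expressed as the triplicate-spot mean intensity, min-max scaled for each library.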

The target in experiment [2] is HaloTag-ING2 PHD (mouse Ing2 200-280). In short, it runs like this:
as §1

Experiment [3] deals with anti-H3K4me3 antibody ab8580. In short, it runs like this: as §1
Experiment [4] has as its target anti-H3K9me3 antibody ab8898. An outline of the steps:
as §1

[5] abbreviates: peptide modifications: H3K14me2, binder concentration: 1:2,000 dilution.
Setting [6] is: peptide modifications: H3K14me2, binder concentration: 1:10,000 dilution.
Where [7] appears, read: peptide modifications: H3K14ac, binder concentration: 1:2,000 dilution.
The mark [8] stands for this setting: peptide modifications: H3K14ac, binder concentration: 1:10,000 dilution.
Setting [9] is: peptide modifications: H3K9me3 H3K14me1, binder concentration: 1:2,000 dilution.
The mark [10] stands for this setting: peptide modifications: H3K9me3 H3K14me1, binder concentration: 1:10,000 dilution.
[11] abbreviates: peptide modifications: H3K9me3 H3S10ph, binder concentration: 1:2,000 dilution.
Setting [12] is: peptide modifications: H3K9me3 H3S10ph, binder concentration: 1:10,000 dilution.
Where [13] appears, read: peptide modifications: H3K9me3 H3T11ph, binder concentration: 1:2,000 dilution.
Where [14] appears, read: peptide modifications: H3K9me3 H3T11ph, binder concentration: 1:10,000 dilution.
[15] abbreviates: peptide modifications: H3K14me3, binder concentration: 1:2,000 dilution.
Setting [16] is: peptide modifications: H3K14me3, binder concentration: 1:10,000 dilution.
Where [17] appears, read: peptide modifications: H3K14me1, binder concentration: 1:2,000 dilution.
The mark [18] stands for this setting: peptide modifications: H3K14me1, binder concentration: 1:10,000 dilution.
Setting [19] is: peptide modifications: H3K9me3 H3K14me3, binder concentration: 1:2,000 dilution.
Setting [20] is: peptide modifications: H3K9me3 H3K14me3, binder concentration: 1:10,000 dilution.
Setting [21] is: peptide modifications: H3R8cit H3K9ac, binder concentration: 1:2,000 dilution.
Where [22] appears, read: peptide modifications: H3R8cit H3K9ac, binder concentration: 1:10,000 dilution.
Where [23] appears, read: peptide modifications: H3K9me3 H3K14me2, binder concentration: 1:2,000 dilution.
Setting [24] is: peptide modifications: H3K9me3 H3K14me2, binder concentration: 1:10,000 dilution.

Consider QTARKSTGGKAPR [H3 5-17 Q T A R K S T G G Kme2 A P R], for which the “peptide microarray binding signal” value in experiment [1] (peptide modifications: H3K14me2, binder concentration: 50 nM) was 0.00956 ± 0.00084; in experiment [1] (peptide modifications: H3K14me2, binder concentration: 500 nM) it was 0.0335 ± 0.0014; in experiment [2] (peptide modifications: H3K14me2, binder concentration: 10 nM), 0.0584 ± 0.011; in experiment [2] (peptide modifications: H3K14me2, binder concentration: 100 nM), 0.077 ± 0.0071; in experiment [3] (setting [5]) it was 0.044 ± 0.004; in experiment [3] (setting [6]), 0.0224 ± 0.0035. In addition, the “peptide microarray binding signal” value in experiment [4] (setting [5]) turned out to be 0.0137 ± 0.00078; in experiment [4] (setting [6]), 0.00715 ± 0.00071.
On to QTARKSTGGKAPR [H3 5-17 Q T A R K S T G G Kac A P R], for which the “peptide microarray binding signal” value worked out at 0.01348 ± 6.3e-05 in experiment [1] (peptide modifications: H3K14ac, binder concentration: 50 nM); 0.0307 ± 0.0021 in experiment [1] (peptide modifications: H3K14ac, binder concentration: 500 nM); 0.0491 ± 0.007 in experiment [2] (peptide modifications: H3K14ac, binder concentration: 10 nM); 0.0789 ± 0.0089 in experiment [2] (peptide modifications: H3K14ac, binder concentration: 100 nM); 0.0163 ± 0.0012 in experiment [3] (setting [7]); 0.0226 ± 0.0018 in experiment [3] (setting [8]). The results for the “peptide microarray binding signal” value in experiment [4] (setting [7]) and in experiment [4] (setting [8]) were 0.0103 ± 0.00042 and 0.00657 ± 0.0006, respectively.
As for QTARKSTGGKAPR [H3 5-17 Q T A R Kme3 S T G G Kme A P R], the “peptide microarray binding signal” value in experiment [1] (peptide modifications: H3K9me3 H3K14me1, binder concentration: 50 nM) is 0.00285 ± 0.00016; in experiment [1] (peptide modifications: H3K9me3 H3K14me1, binder concentration: 500 nM), 0.00524 ± 0.00015; in experiment [2] (peptide modifications: H3K9me3 H3K14me1, binder concentration: 10 nM) it was 0.00406 ± 0.00024; in experiment [2] (peptide modifications: H3K9me3 H3K14me1, binder concentration: 100 nM) it was 0.0116 ± 0.00073; in experiment [3] (setting [9]), 0.00483 ± 0.00038; in experiment [3] (setting [10]), 0.00251 ± 9.7e-05. Also, the “peptide microarray binding signal” value in experiment [4] (setting [9]) is 0.175 ± 0.043; in experiment [4] (setting [10]), 0.0981 ± 0.043.
Regarding QTARKSTGGKAPR [H3 5-17 Q T A R Kme3 Sph T G G K A P R], the “peptide microarray binding signal” value in experiment [1] (peptide modifications: H3K9me3 H3S10ph, binder concentration: 50 nM) was found to be 0.005862 ± 5.4e-05; in experiment [1] (peptide modifications: H3K9me3 H3S10ph, binder concentration: 500 nM), 0.0171 ± 0.00064; in experiment [2] (peptide modifications: H3K9me3 H3S10ph, binder concentration: 10 nM) it was 0.00358 ± 0.00073; in experiment [2] (peptide modifications: H3K9me3 H3S10ph, binder concentration: 100 nM), 0.0227 ± 0.0053; in experiment [3] (setting [11]) it was 0.00466 ± 0.0006; in experiment [3] (setting [12]), 0.00913 ± 0.0042. The “peptide microarray binding signal” value is 0.362 ± 0.11 in experiment [4] (setting [11]) and 0.273 ± 0.078 in experiment [4] (setting [12]).
As for QTARKSTGGKAPR [H3 5-17 Q T A R Kme3 S Tph G G K A P R], the “peptide microarray binding signal” value is 0.00737 ± 0.0032 in experiment [1] (peptide modifications: H3K9me3 H3T11ph, binder concentration: 50 nM); 0.00981 ± 0.0012 in experiment [1] (peptide modifications: H3K9me3 H3T11ph, binder concentration: 500 nM); 0.00352 ± 0.00053 in experiment [2] (peptide modifications: H3K9me3 H3T11ph, binder concentration: 10 nM); 0.00539 ± 0.0012 in experiment [2] (peptide modifications: H3K9me3 H3T11ph, binder concentration: 100 nM); 0.00485 ± 0.00012 in experiment [3] (setting [13]); 0.00747 ± 0.0029 in experiment [3] (setting [14]). Moreover, the “peptide microarray binding signal” value in experiment [4] (setting [13]) was 0.215 ± 0.078; in experiment [4] (setting [14]), 0.229 ± 0.095.
Consider QTARKSTGGKAPR [H3 5-17 Q T A R K S T G G Kme3 A P R], for which the “peptide microarray binding signal” value in experiment [1] (peptide modifications: H3K14me3, binder concentration: 50 nM) is 0.00931 ± 0.00042; in experiment [1] (peptide modifications: H3K14me3, binder concentration: 500 nM), 0.0186 ± 0.0016; in experiment [2] (peptide modifications: H3K14me3, binder concentration: 10 nM), 0.0256 ± 0.00028; in experiment [2] (peptide modifications: H3K14me3, binder concentration: 100 nM), 0.0377 ± 0.0028; in experiment [3] (setting [15]), 0.0987 ± 0.029; in experiment [3] (setting [16]), 0.0663 ± 0.0053. Further, the “peptide microarray binding signal” value in experiment [4] (setting [15]) was determined as 0.0574 ± 0.00077; in experiment [4] (setting [16]), 0.0328 ± 0.0018.
For QTARKSTGGKAPR [H3 5-17 Q T A R K S T G G Kme A P R], the “peptide microarray binding signal” value in experiment [1] (peptide modifications: H3K14me1, binder concentration: 50 nM) worked out at 0.0197 ± 0.00048; in experiment [1] (peptide modifications: H3K14me1, binder concentration: 500 nM), 0.047 ± 0.0024; in experiment [2] (peptide modifications: H3K14me1, binder concentration: 10 nM), 0.0957 ± 0.02; in experiment [2] (peptide modifications: H3K14me1, binder concentration: 100 nM), 0.0987 ± 0.016; in experiment [3] (setting [17]), 0.0306 ± 0.0089; in experiment [3] (setting [18]), 0.0289 ± 0.0032. The “peptide microarray binding signal” value is 0.0125 ± 0.0013 in experiment [4] (setting [17]) and 0.0104 ± 0.0012 in experiment [4] (setting [18]).
As to QTARKSTGGKAPR [H3 5-17 Q T A R Kme3 S T G G Kme3 A P R], the “peptide microarray binding signal” value in experiment [1] (peptide modifications: H3K9me3 H3K14me3, binder concentration: 50 nM) was determined as 0.00721 ± 0.00063; in experiment [1] (peptide modifications: H3K9me3 H3K14me3, binder concentration: 500 nM), 0.00614 ± 0.00023; in experiment [2] (peptide modifications: H3K9me3 H3K14me3, binder concentration: 10 nM) it was 0.00549 ± 0.00022; in experiment [2] (peptide modifications: H3K9me3 H3K14me3, binder concentration: 100 nM) it was 0.00609 ± 0.00036; in experiment [3] (setting [19]), 0.0344 ± 0.0088; in experiment [3] (setting [20]), 0.0374 ± 0.015. In addition, the figures for the “peptide microarray binding signal” value in experiment [4] (setting [19]) and in experiment [4] (setting [20]) were 0.241 ± 0.054 and 0.261 ± 0.13, respectively.
As to QTARKSTGGKAPR [H3 5-17 Q T A Rcit Kac S T G G K A P R], the “peptide microarray binding signal” value in experiment [1] (peptide modifications: H3R8cit H3K9ac, binder concentration: 50 nM) was 0.0106 ± 0.00074; in experiment [1] (peptide modifications: H3R8cit H3K9ac, binder concentration: 500 nM), 0.0249 ± 0.0053; in experiment [2] (peptide modifications: H3R8cit H3K9ac, binder concentration: 10 nM), 0.0426 ± 0.0074; in experiment [2] (peptide modifications: H3R8cit H3K9ac, binder concentration: 100 nM) it was 0.0673 ± 0.0053; in experiment [3] (setting [21]), 0.0133 ± 0.0056; in experiment [3] (setting [22]), 0.0146 ± 0.0065. The “peptide microarray binding signal” value worked out at 0.0143 ± 0.0052 in experiment [4] (setting [21]) and 0.0112 ± 0.00045 in experiment [4] (setting [22]).
Regarding QTARKSTGGKAPR [H3 5-17 Q T A R Kme3 S T G G Kme2 A P R], the “peptide microarray binding signal” value in experiment [1] (peptide modifications: H3K9me3 H3K14me2, binder concentration: 50 nM) is 0.0125 ± 0.00061; in experiment [1] (peptide modifications: H3K9me3 H3K14me2, binder concentration: 500 nM), 0.0226 ± 0.0018; in experiment [2] (peptide modifications: H3K9me3 H3K14me2, binder concentration: 10 nM) it was 0.0179 ± 0.0015; in experiment [2] (peptide modifications: H3K9me3 H3K14me2, binder concentration: 100 nM), 0.0366 ± 0.016; in experiment [3] (setting [23]), 0.117 ± 0.017; in experiment [3] (setting [24]), 0.082 ± 0.012. In addition, the “peptide microarray binding signal” value in experiment [4] (setting [23]) is 0.869 ± 0.044; in experiment [4] (setting [24]), 1 ± 0.084.
